# From PubChem BioAssay
# Where “and” joins values, the source holds several entries; their conditions need not be identical. Equal values may be shown once. For part of these data: Entries with a potency or affinity are not part of this list. Calls of active or inactive are those of the source.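 How the source made its calls, unless noted: active means thallium flux through the channel raised or lowered by more than 3 SD from vehicle-only wells, actives on both sides; inactive means the rest.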
# Tests used:
# [1] = polyglutamine-triggered caspase-3 activation inhibitors, cell-based (AID 1583); conditions: polyglutamine-induced caspase-3 activation, cell assay; stronger effect = higher value;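 tested at 10 µM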
# [2] = suppressors of polyQ aggregation in yeast, 75Q-TubU reporter (AID 1593); conditions: Yeast 75Q polyglutamine aggregation reporter
# [3] = rescue of polyQ-huntingtin neuronal dysfunction in worms, whole organism, C. elegans mechanosensory neurons, N-terminal huntingtin (AID 1599); conditions: touch response, stronger effect = higher value
# [4] = inhibitors of mitochondrial cytochrome c release, biochemical, purified mitochondria (AID 1603); conditions: stronger effect = lower value;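 further: mouse liver mitochondria challenged with calcium chloride; signal normalized to the plate average as 100%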
# [5] = inhibitors of polyQ protein aggregation (AID 1604); conditions: polyglutamine-induced protein aggregation inhibition assay; stronger effect = higher value; tested at 2.5 µM
# [6] = enhancers of glutamate uptake in motor neurons, MN-1 cell line (AID 1612); conditions: MN-1 motor neuron cells, stronger effect = higher value;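 further: tested at 1 µM final; 0% = mean of DMSO vehicle wells on each plate; positive means more glutamate uptake than control and negative means less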
# [7] = suppressors of polyglutamine aggregation in yeast, 75Q-TubH (AID 1616); conditions: S. cerevisiae 75Q-TubH polyglutamine aggregation suppression; stronger effect = higher value
# [8] = hESC survival regulators, cell-based (AID 493140; call rule not given here;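 further: cells exposed to compounds for four days before counting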); conditions: human embryonic stem cell survival screen; stronger effect = higher value
# [9] = system: Hepatitis C virus NS3 helicase; assay: HCV NS3 helicase inhibitors, primary screen, biochemical, fluorescence polarization, LOPAC1280 library (AID 687035; in the data active means inhibition above about 37%); conditions: Purified HCV NS3 helicase, Cy5-dT15 ssDNA binding fluorescence polarization; stronger effect = higher value; concentration not given here
# [10] = Cy5 fluorescence interference with SSB-bound oligo, artefact control for HCV NS3 helicase inhibitor project, biochemical, NIH Clinical Collection, E. coli SSB (AID 743268; call rule not given here)
# [11] = modulation of C. elegans fzo-1 (AID 1259413; call rule not given here;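 further: fzo-1 mutant C. elegans worms in liquid wells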); conditions: C. elegans fzo-1 modulator screen, mean read-out; stronger effect = higher value
# [12] = viability rescue of complex I mutant cybrids, primary screen, cell-based, galactose medium, ATP luminescence (AID 1645843;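 active means z-score of at least 1.8 in each of two replicates, scored against plate mean and spread of sample wells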;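 further: positive z means more ATP and so rescue of galactose-driven cybrid death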); conditions: complex I mutant cybrid cells, 72 h, stronger effect = higher value
# [13] = system: F380Y/beta1; assay: modulators of BK channel variants, profiling panel, selectivity assay, cell-based, U2OS BacMam, thallium flux, beta subunits (AID 1259406); conditions: at 30 µM;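 further: initial slope of Thallos dye fluorescence rise after thallium is added; log ratio against the mean of 0.3% DMSO vehicle wells on the same plate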
# [14] = system: F380Y/beta4; assay: as above; conditions: at 30 µM
# [15] = system: R275C; assay: as above; conditions: at 30 µM
# [16] = system: R275C/beta1; assay: as above; conditions: at 30 µM
# [17] = system: R275C/beta2Delta; assay: as above; conditions: at 30 µM
# [18] = system: R275C/beta4; assay: as above; conditions: at 30 µM
# [19] = system: R275C/Slo1WT/beta2; assay: as above; conditions: at 30 µM
# [20] = liver-stage malaria parasite growth inhibition, primary screen, cell-based, HepG2, luciferase luminescence, HepG2 viability (AID 624349; in the data active means parasite load remaining mostly below about 12%, no sharp cut-off; inactive means mostly above about 10%;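 further: 100% = mean of DMSO negative control wells on the same plate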); conditions: P. berghei liver stage in HepG2, luciferase luminescence, concentration not given here; parasite load remaining: stronger effect = lower value; viability: measured here: HepG2 viability without parasites
compound,measurement,setting,value
CC(C)(C)NCC(O)c1cc(O)cc(O)c1 (configuration not stated),inhibition,[1],10.1%
same,score,[2],1.33
same,rescue above control,[3],-7.82
same,cytochrome c release ratio,[4],1.15
same,inhibition of aggregation,[5],47.9%
same,glutamate uptake change,[6],22.8%
same,aggregation suppression score,[7],1.5
same,survival,[8],21.1 (inactive)
same,inhibition,[9],-2% (inactive)
same,fluorescence ratio,[10],1.05 (inactive)
same,mean signal,[11],269 (inactive)
same,z-score,[12],0.355 (inactive) and 1.03 (inactive)
same,log fold change Tl+ flux,[13],-0.0587 (inactive)
same,log fold change Tl+ flux,[14],-0.0336 (inactive)
same,log fold change Tl+ flux,[15],0.00159 (inactive)
same,log fold change Tl+ flux,[16],-0.00541 (inactive)
same,log fold change Tl+ flux,[17],-0.00466 (inactive)
same,log fold change Tl+ flux,[18],0.00501 (inactive)
same,log fold change Tl+ flux,[19],-0.0142 (inactive)
NS(=O)(=O)c1cc2c(cc1C(F)(F)F)NCNS2(=O)=O,inhibition,[1],-8.77%
same,score,[2],1.38
same,rescue above control,[3],-10.8
same,cytochrome c release ratio,[4],0.95
same,inhibition of aggregation,[5],91.6%
same,glutamate uptake change,[6],-18.5%
same,aggregation suppression score,[7],1.31
same,survival,[8],23.1 (inactive)
same,fluorescence ratio,[10],1.02 (inactive)
same,mean signal,[11],224 (inactive)
same,z-score,[12],1.47 (inactive)
same,log fold change Tl+ flux,[13],0.0232 (inactive)
same,log fold change Tl+ flux,[14],0.0329 (inactive)
same,log fold change Tl+ flux,[15],-0.0328 (inactive)
same,log fold change Tl+ flux,[16],-0.0725 (inactive)
same,log fold change Tl+ flux,[17],0.0545 (inactive)
same,log fold change Tl+ flux,[18],0.0202 (inactive)
same,log fold change Tl+ flux,[19],0.0133 (inactive)
OCCN1CCN(CCCN2c3ccccc3Sc3ccc(Cl)cc32)CC1,inhibition,[1],-20.9%
same,score,[2],0.86
same,cytochrome c release ratio,[4],1.23
same,inhibition of aggregation,[5],49%
same,glutamate uptake change,[6],5.53%
same,aggregation suppression score,[7],0.889
same,survival,[8],1.67 (inactive)
same,inhibition,[9],-1% (inactive)
same,fluorescence ratio,[10],1.01 (inactive)
same,mean signal,[11],256 (inactive)
same,z-score,[12],-1.29 (inactive) and -1.32 (inactive)
same,log fold change Tl+ flux,[13],0.097 (inactive)
same,log fold change Tl+ flux,[14],0.284 (active)
same,log fold change Tl+ flux,[15],-0.201 (active)
same,log fold change Tl+ flux,[16],0.341 (active)
same,log fold change Tl+ flux,[17],-0.0309 (inactive)
same,log fold change Tl+ flux,[18],0.17 (active)
same,log fold change Tl+ flux,[19],-0.0801 (inactive)
O=C(CCCN1CC=C(n2c(=O)[nH]c3ccccc32)CC1)c1ccc(F)cc1,inhibition,[1],-1.81%
same,score,[2],1.12
same,rescue above control,[3],6.51
same,cytochrome c release ratio,[4],1.19
same,inhibition of aggregation,[5],63.6%
same,glutamate uptake change,[6],4.12%
same,aggregation suppression score,[7],1.21
same,survival,[8],4.83 (inactive)
same,fluorescence ratio,[10],0.99 (inactive)
same,mean signal,[11],249 (inactive)
same,z-score,[12],-0.69 (inactive)
same,log fold change Tl+ flux,[13],-0.0432 (inactive)
same,log fold change Tl+ flux,[14],0.0551 (inactive)
same,log fold change Tl+ flux,[15],0.0212 (inactive)
same,log fold change Tl+ flux,[16],0.0837 (active)
same,log fold change Tl+ flux,[17],0.0699 (inactive)
same,log fold change Tl+ flux,[18],0.00129 (inactive)
same,log fold change Tl+ flux,[19],0.0371 (inactive)
NC(=O)N1c2ccccc2C=Cc2ccccc21,inhibition,[1],9.92%
same,score,[2],1.24
same,rescue above control,[3],-11.1
same,cytochrome c release ratio,[4],1.51
same,inhibition of aggregation,[5],83.1%
same,glutamate uptake change,[6],-6.72%
same,aggregation suppression score,[7],1.82
same,survival,[8],26.6 (inactive)
same,inhibition,[9],-1% (inactive)
same,fluorescence ratio,[10],1.03 (inactive)
same,mean signal,[11],259 (inactive)
same,z-score,[12],0.21 (inactive) and 0.34 (inactive) and 0.265 (inactive)
same,log fold change Tl+ flux,[13],-0.00275 (inactive)
same,log fold change Tl+ flux,[14],-0.00351 (inactive)
same,log fold change Tl+ flux,[15],0.0472 (inactive)
same,log fold change Tl+ flux,[16],0.00405 (inactive)
same,log fold change Tl+ flux,[17],0.0457 (inactive)
same,log fold change Tl+ flux,[18],-0.0824 (inactive)
same,log fold change Tl+ flux,[19],-0.0474 (inactive)
CN(C)CCC[C@@]1(c2ccc(F)cc2)OCc2cc(C#N)ccc21,parasite load remaining,[20],78.9% (inactive) and 44.8% (inactive)
same,viability,[20],63.5% and 102%
same,fluorescence ratio,[10],1.05 (inactive)
same,mean signal,[11],287 (inactive)
same,z-score,[12],0.15 (inactive) and 0.43 (inactive)
same,log fold change Tl+ flux,[13],-0.0013 (inactive)
same,log fold change Tl+ flux,[14],0.042 (inactive)
same,log fold change Tl+ flux,[15],-0.0846 (inactive)
same,log fold change Tl+ flux,[16],0.0547 (inactive)
same,log fold change Tl+ flux,[17],0.0841 (inactive)
same,log fold change Tl+ flux,[18],0.0144 (inactive)
same,log fold change Tl+ flux,[19],0.0208 (inactive)
Cc1ccc(Cl)c(Nc2ccccc2C(=O)O)c1Cl,inhibition,[1],12.9%
same,score,[2],0.67
same,rescue above control,[3],16.6
same,cytochrome c release ratio,[4],1.42
same,inhibition of aggregation,[5],46.5%
same,glutamate uptake change,[6],-15.8%
same,aggregation suppression score,[7],0.94
same,survival,[8],16.6 (inactive)
same,inhibition,[9],0% (inactive)
same,fluorescence ratio,[10],0.6 (active)
same,mean signal,[11],249 (inactive)
same,z-score,[12],2.05 (inactive) and 0.72 (inactive)
same,log fold change Tl+ flux,[13],0.408 (active)
same,log fold change Tl+ flux,[14],0.386 (active)
same,log fold change Tl+ flux,[15],0.0346 (inactive)
same,log fold change Tl+ flux,[16],0.34 (active)
same,log fold change Tl+ flux,[17],0.336 (active)
same,log fold change Tl+ flux,[18],0.266 (active)
same,log fold change Tl+ flux,[19],0.0371 (inactive)
CCN(CC)CCNC(=O)c1ccc(N)cc1,inhibition,[1],-1.81%
same,score,[2],1.26
same,rescue above control,[3],9.03
same,cytochrome c release ratio,[4],1.74
same,inhibition of aggregation,[5],49.4%
same,glutamate uptake change,[6],-9.57%
same,aggregation suppression score,[7],1.03
same,survival,[8],12.9 (inactive)
same,inhibition,[9],-2% (inactive)
same,mean signal,[11],241 (inactive)
same,z-score,[12],0.47 (inactive) and -0.57 (inactive) and 0.345 (inactive)
same,log fold change Tl+ flux,[13],0.0223 (inactive)
same,log fold change Tl+ flux,[14],0.0227 (inactive)
same,log fold change Tl+ flux,[15],0.0572 (inactive)
same,log fold change Tl+ flux,[16],-0.0679 (inactive)
same,log fold change Tl+ flux,[17],-0.0122 (inactive)
same,log fold change Tl+ flux,[18],-0.0764 (inactive)
same,log fold change Tl+ flux,[19],-0.03 (inactive)
CCOC(=O)[C@H](CCc1ccccc1)N[C@@H](C)C(=O)N1Cc2ccccc2C[C@H]1C(=O)O,inhibition,[1],20.2%
same,score,[2],1.04
same,rescue above control,[3],4.28
same,cytochrome c release ratio,[4],0.82
same,inhibition of aggregation,[5],37.2%
same,glutamate uptake change,[6],3.41%
same,aggregation suppression score,[7],1.35
same,fluorescence ratio,[10],1.02 (inactive)
same,mean signal,[11],206 (inactive)
same,z-score,[12],0.72 (inactive) and 0.435 (inactive)
same,log fold change Tl+ flux,[13],-0.0839 (inactive)
same,log fold change Tl+ flux,[14],-0.00668 (inactive)
same,log fold change Tl+ flux,[15],-0.00535 (inactive)
same,log fold change Tl+ flux,[16],0.0226 (inactive)
same,log fold change Tl+ flux,[17],0.0266 (inactive)
same,log fold change Tl+ flux,[18],0.0169 (inactive)
same,log fold change Tl+ flux,[19],0.0209 (inactive)
CN(C)CCOC(C)(c1ccccc1)c1ccccn1 (configuration not stated),inhibition,[1],9.79%
same,score,[2],1.23
same,rescue above control,[3],-5.3
same,cytochrome c release ratio,[4],0.7
same,inhibition of aggregation,[5],77%
same,glutamate uptake change,[6],7.08%
same,aggregation suppression score,[7],1.46
same,survival,[8],6.42 (inactive)
same,inhibition,[9],-2% (inactive)
same,fluorescence ratio,[10],1.04 (inactive)
same,mean signal,[11],230 (inactive)
same,z-score,[12],0.14 (inactive) and -0.05 (inactive) and 0.35 (inactive)
same,log fold change Tl+ flux,[13],-0.0273 (inactive)
same,log fold change Tl+ flux,[14],0.0181 (inactive)
same,log fold change Tl+ flux,[15],-0.00524 (inactive)
same,log fold change Tl+ flux,[16],-0.0059 (inactive)
same,log fold change Tl+ flux,[17],-0.00567 (inactive)
same,log fold change Tl+ flux,[18],0.0164 (inactive)
same,log fold change Tl+ flux,[19],0.0279 (inactive)
